# From PubChem BioAssay (Tox21)
# Results filed as inconclusive are left out. Entries that show only a call come without a potency. Unmarked numbers belong to inactive results. Calls of active or inactive are those of the source. Unless noted, calls come from the whole dose curve; as a rule, active = well fitted curve in the direction sought with a large enough effect in the repeat runs; inconclusive = weak or mixed curves; inactive = no such curve, though single readings can be large; an effect the other way counts as inactive or inconclusive.
# Legend:
# [1] = biological target: Retinoic acid receptor RXR-alpha (Homo sapiens) (UniProt P19793); assay: qHTS assay to identify small molecule agonists of the RXR signaling pathway (AID 1159527; calls by dose curve; note: nearly all actives have a fitted effect of over 35% in size; note: potency is the fitted concentration of half-maximal effect)
# Outline: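 Agonist mode; 9-cis retinoic acid positive control. HEK 293T UAS-bla reporter cells, 2% charcoal-stripped FBS, 16 hr compound exposure at 37 C/5% CO2. LiveBLAzer B/G FRET substrate 2 hr RT; ex 405, em 460/530 nm.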
# [2] = qHTS assay to identify small molecule agonists of the RXR signaling pathway - cell viability counter screen (AID 1159529); note: series mostly up to about 77 µM; nearly all actives have a fitted effect of over 50% in size
# Outline: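 Luminescence from CellTiter-Glo (30 min, RT) measured viability in the same wells as the beta-lactamase reporter readout. Cells: GeneBLAzer RXR-alpha HEK 293T, 2% charcoal-stripped FBS. Compound exposure 16 hr, 37 C.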
# [3] = qHTS assay to identify small molecule antagonists of the retinoid acid receptor (RAR) signaling pathway - cell viability counter screen (AID 1159551); note: nearly all actives have a fitted effect of over 35% in size
# Outline: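 C3RL4 RARE-luciferase line; cpds + retinol 1 uM final, 6 h, 37 C/5% CO2; CellTiter-Glo ATP luminescence, 30 min RT.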
# Sequence of Retinoic acid receptor RXR-alpha (Homo sapiens) (P19793 whole entry, looked up): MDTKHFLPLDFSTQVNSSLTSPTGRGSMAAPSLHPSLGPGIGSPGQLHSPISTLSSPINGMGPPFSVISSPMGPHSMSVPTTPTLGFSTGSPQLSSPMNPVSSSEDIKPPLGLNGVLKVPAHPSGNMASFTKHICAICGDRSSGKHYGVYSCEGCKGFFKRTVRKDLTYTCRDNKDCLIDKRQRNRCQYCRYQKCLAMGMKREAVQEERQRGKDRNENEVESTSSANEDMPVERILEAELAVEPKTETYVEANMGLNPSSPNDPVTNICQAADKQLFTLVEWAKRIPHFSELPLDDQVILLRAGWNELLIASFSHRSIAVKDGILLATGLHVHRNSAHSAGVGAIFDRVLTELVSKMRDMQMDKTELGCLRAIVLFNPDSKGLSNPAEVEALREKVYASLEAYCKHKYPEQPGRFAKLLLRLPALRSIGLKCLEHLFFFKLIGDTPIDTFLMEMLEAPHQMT
structure (smiles),measurement,setting,value
CSc1nc(NC2CC2)nc(NC(C)(C)C)n1,Potency,[1],inactive
same,Potency,[2],inactive
CCCCc1ccc(N)cc1,Potency,[1],inactive
same,Potency,[2],inactive
CCN1CCCC(OC(=O)C(c2ccccc2)c2ccccc2)C1 (stereo not given),Potency,[1],inactive
same,Potency,[2],inactive
CCC(C(=O)NC(N)=O)c1ccccc1 (stereo not given),Potency,[1],inactive
same,Potency,[2],inactive
same,outcome,[3],inactive
CC(=O)O[C@H](CC(=O)[O-])C[N+](C)(C)C,Potency,[1],inactive
same,Potency,[2],inactive
OCC(CO)(CO)COCC(CO)(CO)CO,Potency,[1],inactive
same,Potency,[2],inactive
CCCCCOC(=O)Nc1nc(=O)n([C@@H]2O[C@H](C)[C@@H](O)[C@H]2O)cc1F,Potency,[1],inactive
same,Potency,[2],inactive
CCC(C)(C)C1CCC(OC)CC1 (stereo not given),Potency,[1],inactive
same,Potency,[2],inactive
O=C1OC(=O)c2cc([N+](=O)[O-])ccc21,Potency,[1],inactive
same,Potency,[2],inactive
same,outcome,[3],inactive
C=C(C)[C@H]1CC=C(C)CC1,Potency,[1],inactive
same,Potency,[2],inactive
Cc1ccc(N)cc1[N+](=O)[O-],Potency,[1],inactive
same,Potency,[2],inactive
C=C(C)C(=O)NCCCN(C)C,Potency,[1],inactive
same,Potency,[2],inactive
CCN1CCN(c2cc3c(cc2F)c(=O)c(C(=O)O)cn3C2CC2)CC1,Potency,[1],inactive
same,Potency,[2],inactive
CC(C)(C)OC(=O)N1C[C@@H](F)C[C@H]1C(=O)O,Potency,[1],inactive
same,Potency,[2],inactive
same,outcome,[3],inactive
O=C(O)/C=C/c1ccc(Cn2ccnc2)cc1,Potency,[1],inactive
C=CCOc1nc(OCC=C)nc(OCC=C)n1,Potency,[1],inactive
same,Potency,[2],inactive
CO[Si](CCCNCCC[Si](OC)(OC)OC)(OC)OC,Potency,[1],inactive
same,Potency,[2],inactive
CCCCCCCCCCC1CO1 (stereo not given),Potency,[1],inactive
same,Potency,[2],inactive
same,outcome,[3],inactive
NCC[C@H](O)C(=O)N[C@@H]1C[C@H](N)[C@@H](O[C@H]2O[C@H](CN)[C@@H](O)[C@H](O)[C@H]2O)[C@H](O)[C@H]1O[C@H]1O[C@H](CO)[C@@H](O)[C@H](N)[C@H]1O,activation,[1],7.2% [at 0.29 µM]
same,"activity change, negative = cytotoxicity",[2],9.63% [at 0.29 µM]
CC1CCN(CCCC(=O)c2ccc(F)cc2)CC1,Potency,[1],inactive
same,Potency,[2],inactive
CC(C)CCOC(=O)CC(C)C,Potency,[1],inactive
same,Potency,[2],inactive
NC(=O)CCCCC1CCSS1 (stereo not given),Potency,[1],inactive
same,Potency,[2],inactive
CC(=O)CCc1ccc(O)cc1,Potency,[1],inactive
same,Potency,[2],inactive
COc1cc(O)cc(O)c1,Potency,[1],inactive
same,Potency,[2],inactive
Nc1cc(C(Cl)=C(Cl)Cl)c(S(N)(=O)=O)cc1S(N)(=O)=O,Potency,[1],inactive
same,Potency,[2],inactive
Cc1ccccc1C(=O)O,Potency,[1],inactive
same,Potency,[2],inactive
NCCNC(=O)c1ccc(Cl)cn1,Potency,[1],inactive
same,Potency,[2],inactive
NS(=O)(=O)c1cc2c(cc1Cl)NC(CSCc1ccccc1)=NS2(=O)=O,Potency,[1],inactive
same,Potency,[2],inactive
same,outcome,[3],inactive
CC(C)N1C(=O)c2ccccc2C1=O,Potency,[1],inactive
same,Potency,[2],inactive
same,outcome,[3],inactive
CCCCCCCCCCCCCCCCCC(=O)OCCCCCCCCCCCCCC(C)C,Potency,[1],inactive
same,Potency,[2],inactive
CC(CCO)CCCC(C)(C)O (stereo not given),Potency,[1],3.09 µM (active)
same,Potency,[2],inactive
C=CC(=O)N1CCOCC1,Potency,[1],inactive
same,Potency,[2],inactive
same,outcome,[3],inactive
